Results on 40 compounds are retold here after PubChem BioAssay (NCATS).

Molecules are shown by their SMILES. Results filed as inconclusive are left out. Entries that show only a call come without a potency. The source made the active and inactive calls. The call rests on the fitted dose curve; in most records, active means well fitted inhibition curve with a large enough effect; inconclusive means small, poorly fitted or top-dose-only effect; inactive means flat fitted curve, though single readings scatter. Bridge positions count the residues as written; N and C are the ends. Square brackets hold non-standard residues; d marks the D form. Peptide text beside a SMILES is read from it. * marks the point of attachment. ξ: configuration not given here. Octanoyl(6-Me) = CCC(C)CCCCC(=O)*; ξThr(3R) = C[C@@H](O)C(N)C(=O)O; dDab = NCC[C@@H](N)C(=O)O; Dab = NCC[C@H](N)C(=O)O

For this test, the target named is Luciferin 4-monooxygenase (Photinus pyralis) (UniProt P08659). The experiment in a line: Biochemical firefly luciferase enzyme assay for NPC (AID 624030).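 Further: purified P. pyralis luciferase at 10 nM with luciferin and ATP substrate; nearly all actives have a fitted effect of over 70% in size.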 The settings on record: purified P. pyralis luciferase, luminescence, 5 min; series mostly up to 58.6 µM. The procedure, abridged: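 Direct inhibition of firefly luciferase enzyme (10 nM final, 50 mM Tris Acetate) assessed by luminescence within 5 minutes. Percent activity scaled between DMSO and PTC124 positive control, with concentration-effect curves classified by fit quality and response.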
Chain of Luciferin 4-monooxygenase (Photinus pyralis) (P08659 whole entry, looked up): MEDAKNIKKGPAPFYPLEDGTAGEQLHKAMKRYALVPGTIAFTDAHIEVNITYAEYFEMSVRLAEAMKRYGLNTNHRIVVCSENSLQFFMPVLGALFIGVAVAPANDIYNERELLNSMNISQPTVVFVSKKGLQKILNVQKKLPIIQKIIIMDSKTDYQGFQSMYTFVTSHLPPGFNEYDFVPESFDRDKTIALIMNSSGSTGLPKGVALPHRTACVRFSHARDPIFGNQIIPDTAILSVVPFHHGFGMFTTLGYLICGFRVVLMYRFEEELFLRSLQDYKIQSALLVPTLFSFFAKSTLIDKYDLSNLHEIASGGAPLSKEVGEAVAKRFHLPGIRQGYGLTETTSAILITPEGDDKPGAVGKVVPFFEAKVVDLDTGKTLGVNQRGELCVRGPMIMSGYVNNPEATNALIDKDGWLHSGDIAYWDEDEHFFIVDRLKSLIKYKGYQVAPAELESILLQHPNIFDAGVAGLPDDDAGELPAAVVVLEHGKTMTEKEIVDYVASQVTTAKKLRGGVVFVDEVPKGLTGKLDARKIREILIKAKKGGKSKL
`CO/N=C(\C(=O)N[C@@H]1C(=O)N2C(C(=O)O)=C(Cn3nnc(C)n3)CS[C@H]12)c1csc(N)n1`: the Potency result is “inactive”. For `Cc1ccccc1C(=O)N1CC/C(=N/OS(=O)(=O)O)c2ccc(Cl)cc21` the value was “inactive”; for `CCC(=O)OC1CCC2C3CCc4cc(O)ccc4C3CCC12C` (stereo not given), “inactive”; for `C#CC1(OC(C)=O)CCC2C3CCC4=CC(OC(C)=O)CCC4C3CCC21C` (stereo not given), “inactive”. In the case of `COc1ccc(CCNC[C@H](O)COc2cccc(C)c2)cc1OC`, the Potency entry was “inactive”. Then `CCCCC(=O)OCC(=O)[C@H]1[C@H](C)C[C@@H]2[C@@H]3C[C@@H](F)C4=CC(=O)C=C[C@]4(C)[C@@]3(F)[C@@H](O)C[C@@]21C`, with “inactive”; and `CC1CC2C3CCC4=CC(=O)C=CC4(C)[C@@]3(F)C(O)CC2(C)[C@@]1(O)C(=O)CCl` (stereo not given in full), with “inactive”; and `COCC1=C(C(=O)OC(C)OC(=O)OC(C)C)N2C(=O)C(NC(=O)/C(=N/OC)c3csc(N)n3)[C@H]2SC1` (stereo not given in full), with “inactive”.

On to `COC1=C(C(=O)O)N2C(=O)[C@@H](NC(=O)C(N)C3C=CCC=C3)[C@H]2SC1` (stereo not given in full), for which the Potency entry was “inactive”. Then `CC#CCC(C)[C@H](O)/C=C/C1[C@H](O)C[C@@H]2C/C(=C\CCCC(=O)O)C[C@H]12` (stereo not given in full), with “inactive”; and `O=S(=O)(O)OCC1OC(COS(=O)(=O)O)(C2(OS(=O)(=O)O)OC(CO)C(OS(=O)(=O)O)C(OS(=O)(=O)O)C2OS(=O)(=O)O)C(OS(=O)(=O)O)C1OS(=O)(=O)O` (stereo not given), with “inactive”. Then `CCC(C)C1OC2(C=CC1C)CC1CC(C/C=C(\C)C(OC3CC(OC)C(OC4CC(OC)C(NC(C)=O)C(C)O4)C(C)O3)C(C)/C=C/C=C3\COC4C(O)C(C)=CC(C(=O)O1)C34O)O2` (stereo not given) (tested in a mixture with another compound), with “inactive”; and `O=P(O)(O)OC[C@@H](O)CO`, with “inactive”; and `CC[C@H]1OC(=O)[C@H](C)[C@@H](O[C@H]2C[C@@](C)(OC)[C@@H](O)[C@H](C)O2)[C@H](C)[C@@H](O[C@@H]2O[C@H](C)C[C@H](N(C)C)[C@H]2O)[C@](C)(O)C[C@@H](C)[C@@H]2N[C@@H](COCCOC)O[C@H]([C@H]2C)[C@]1(C)O`, with “inactive”.

Regarding `CC(=O)O[C@H]1C[C@@H]2CC[C@@H]3[C@H](CC[C@]4(C)[C@H](OC(C)=O)[C@@H](N5CC[N+](C)(C)CC5)C[C@@H]34)[C@@]2(C)C[C@@H]1N1CC[N+](C)(C)CC1`, the Potency result is “inactive”. With `CCC(=O)C(Cc1ccccc1)(Cc1ccccc1)CC(C)N(C)C` (stereo not given), the Potency entry was “inactive”. For `CS(=O)(=O)NC(=O)CCC/C=C\C[C@H]1C(=O)C[C@@H](O)[C@@H]1/C=C/[C@@H](O)COc1ccccc1` the value was “inactive”; for `CCN1C(=O)c2ccccc2C1Nc1cccc(OCCN2CCCCC2)c1` (stereo not given), “inactive”. Then `COc1ccc2c(C(=S)N(C)CC(=O)O)cccc2c1C(F)(F)F`, with “inactive”.

For the compound `CC(=O)OCC(=O)C1(O)CCC2C3CCC4=CC(=O)CCC4(C)C3(F)C(O)CC21C` (stereo not given), the Potency result is “inactive”. Regarding `CC[C@H](c1ccccc1)c1noc(CCN(CC)CC)n1`, the Potency result is “inactive”. Then `O=C(CO)[C@@H](O)C(O)[C@@H](O)CO` (stereo not given in full), with “inactive”; and `Cc1ccc(C(=O)[C@H](C)CN2CCCCC2)cc1`, with “inactive”. Then `CCN1CCN(C(=O)N[C@H](C(=O)N[C@@H]2C(=O)N3[C@@H](C(=O)O)C(C)(C)S[C@@H]23)c2ccccc2)C(=O)C1=O`, with “inactive”; and `c1cnc2cc3c(cc2n1)[C@@H]1CNC[C@@H]3C1`, with “inactive”.

Turning to `CSCCC(NC(=O)[C@H](Cc1c[nH]c2ccccc12)NC(=O)CNC(=O)[C@H](CCSC)NC(=O)[C@H](Cc1ccc(OS(=O)(=O)O)cc1)NC(=O)[C@@H](N)CC(=O)O)C(=O)N[C@@H](CC(=O)O)C(=O)N[C@@H](Cc1ccccc1)C(N)=O` (stereo not given in full), the Potency entry is “inactive”.

Take `O=C1O[C@H]2[C@@H](OC(O)[C@@H]2O)[C@H]1O` (stereo not given in full): the Potency result was “inactive”. Then `CN1CC[C@H](c2c(O)cc(O)c3c(=O)cc(-c4ccccc4Cl)oc23)[C@@H](O)C1`, with “inactive”. Then `CC/C=C(/C(=O)N[C@@H]1C(=O)N2C(C(=O)OCOC(=O)C(C)(C)C)=C(COC(N)=O)CS[C@H]12)c1csc(N)n1`, with “inactive”; and `CC(=O)C1(O)CCC2C3CC(C)C4=CC(=O)CCC4(C)C3CCC21C` (stereo not given), with “inactive”.

Take `C=C1/C(=C\C=C2/CCC[C@@]3(C)[C@@H]([C@H](C)OCCC(C)(C)O)CC[C@@H]23)C[C@@H](O)C[C@@H]1O`: the Potency entry is “inactive”.

With `CC#CC[C@@H](C)[C@@H](O)/C=C/[C@H]1[C@H]2c3cccc(CCCC(=O)O)c3O[C@H]2C[C@@H]1O`, the Potency entry is “inactive”.

`O=C1C=C(CO)OCC1=O`: the Potency entry is “inactive”.

Turning to `CO[C@@]1(NC(=O)CSC(F)F)C(=O)N2C(C(=O)O)=C(CSc3nnnn3CCO)CO[C@@H]21`, the Potency result is “inactive”.

For the compound `CC(C)(S)C(=O)NC(CS)C(=O)O` (stereo not given), the Potency result is “inactive”.

For `CCC(=O)Oc1ccc2c(c1)CCC1C2CC[C@]2(C)C(OC(=O)CC)CCC12` (stereo not given in full), the Potency result is “inactive”.

For the compound `C=C[C@]1(C)C[C@@H](OC(=O)CO)[C@]2(C)C(C)CC[C@]3(CCC(=O)[C@H]32)[C@@H](C)[C@@H]1O` (stereo not given in full), the Potency entry was “inactive”. Then `CC[C@@H]1OC(=O)C[C@H](O)[C@@H](C)[C@@H](O[C@H]2O[C@@H](C)[C@H](O[C@@H]3C[C@](C)(O)[C@H](O)[C@@H](C)O3)[C@@H](N(C)C)[C@@H]2O)[C@@H](C=O)C[C@@H](C)C(=O)/C=C/C(C)=C[C@@H]1CO[C@H]1O[C@@H](C)[C@H](O)[C@H](OC)[C@@H]1OC`, with “inactive”; and `CCC(C)CCCCC(=O)N[C@@H](CCN)C(=O)N[C@H](C(=O)N[C@@H](CCN)C(=O)N[C@H]1CCNC(=O)C([C@@H](C)O)NC(=O)[C@@H](CCN)NC(=O)[C@H](CCN)NC(=O)[C@H](CC(C)C)NC(=O)[C@@H](CC(C)C)NC(=O)[C@H](CCN)NC1=O)[C@@H](C)O` (stereo partly drawn) ({Octanoyl(6-Me)}-[Dab]T[Dab][Dab][Dab][dL]L[Dab][dDab][ξThr(3R)]; lactam 4-C), with “inactive”. For `CC(=O)O[C@H]1CC[C@@]2(C)C(=CCC3C2CC[C@]2(C)C(c4cccnc4)=CCC32)C1` (stereo not given in full) the value was “inactive”.
